Reference: patent publication US20220289795, “EFFICIENT METHOD FOR PREPARING PPR PROTEIN AND USE OF THE SAME” (EditForce, Inc., published 2022)
Positions count from the first letter of the chain named.

Legend:
Experiment in all cases: RPB-ELISA
Details in all cases: tags: N-terminal luciferase, C-terminal 6xHis; label: 5'-biotin; ssRNA
v3.1_PPR7 = target: T1, v3.1_PPR7 (Artificial Sequence)
T1 chain: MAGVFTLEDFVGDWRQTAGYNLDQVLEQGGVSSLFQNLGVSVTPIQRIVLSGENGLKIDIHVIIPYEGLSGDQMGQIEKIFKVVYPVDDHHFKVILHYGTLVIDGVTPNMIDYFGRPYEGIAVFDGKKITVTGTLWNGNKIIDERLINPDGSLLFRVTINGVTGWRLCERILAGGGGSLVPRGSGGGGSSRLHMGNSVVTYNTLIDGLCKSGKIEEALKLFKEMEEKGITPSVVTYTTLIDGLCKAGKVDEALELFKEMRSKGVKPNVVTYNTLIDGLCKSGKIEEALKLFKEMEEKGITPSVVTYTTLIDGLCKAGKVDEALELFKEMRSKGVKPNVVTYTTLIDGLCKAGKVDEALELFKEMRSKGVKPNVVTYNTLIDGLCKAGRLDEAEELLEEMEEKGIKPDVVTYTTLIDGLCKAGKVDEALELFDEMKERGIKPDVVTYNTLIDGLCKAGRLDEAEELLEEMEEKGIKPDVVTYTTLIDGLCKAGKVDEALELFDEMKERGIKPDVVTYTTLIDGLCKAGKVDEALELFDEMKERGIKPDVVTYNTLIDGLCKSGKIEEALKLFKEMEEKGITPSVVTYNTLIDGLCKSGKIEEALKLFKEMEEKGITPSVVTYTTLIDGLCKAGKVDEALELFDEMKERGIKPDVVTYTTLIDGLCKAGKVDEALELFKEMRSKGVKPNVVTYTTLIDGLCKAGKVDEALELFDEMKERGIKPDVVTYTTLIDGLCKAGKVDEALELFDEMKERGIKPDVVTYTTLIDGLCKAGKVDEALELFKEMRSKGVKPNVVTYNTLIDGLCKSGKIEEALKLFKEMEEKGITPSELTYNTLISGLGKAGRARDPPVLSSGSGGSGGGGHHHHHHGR
Procedure, shortened: (§1)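 5′-biotinylated 30-base RNA probes (18-base target) immobilised on streptavidin plates, then bound 30 min at RT by E. coli lysate with luciferase-fused PPR protein (1.5×10⁸ LU/μL) in Tris pH 7.6 buffer. Binding = luminescence minus no-RNA background.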

NL_v2_PPR20 = target: T2, NL_v2_PPR20 (Artificial Sequence)
T2 chain: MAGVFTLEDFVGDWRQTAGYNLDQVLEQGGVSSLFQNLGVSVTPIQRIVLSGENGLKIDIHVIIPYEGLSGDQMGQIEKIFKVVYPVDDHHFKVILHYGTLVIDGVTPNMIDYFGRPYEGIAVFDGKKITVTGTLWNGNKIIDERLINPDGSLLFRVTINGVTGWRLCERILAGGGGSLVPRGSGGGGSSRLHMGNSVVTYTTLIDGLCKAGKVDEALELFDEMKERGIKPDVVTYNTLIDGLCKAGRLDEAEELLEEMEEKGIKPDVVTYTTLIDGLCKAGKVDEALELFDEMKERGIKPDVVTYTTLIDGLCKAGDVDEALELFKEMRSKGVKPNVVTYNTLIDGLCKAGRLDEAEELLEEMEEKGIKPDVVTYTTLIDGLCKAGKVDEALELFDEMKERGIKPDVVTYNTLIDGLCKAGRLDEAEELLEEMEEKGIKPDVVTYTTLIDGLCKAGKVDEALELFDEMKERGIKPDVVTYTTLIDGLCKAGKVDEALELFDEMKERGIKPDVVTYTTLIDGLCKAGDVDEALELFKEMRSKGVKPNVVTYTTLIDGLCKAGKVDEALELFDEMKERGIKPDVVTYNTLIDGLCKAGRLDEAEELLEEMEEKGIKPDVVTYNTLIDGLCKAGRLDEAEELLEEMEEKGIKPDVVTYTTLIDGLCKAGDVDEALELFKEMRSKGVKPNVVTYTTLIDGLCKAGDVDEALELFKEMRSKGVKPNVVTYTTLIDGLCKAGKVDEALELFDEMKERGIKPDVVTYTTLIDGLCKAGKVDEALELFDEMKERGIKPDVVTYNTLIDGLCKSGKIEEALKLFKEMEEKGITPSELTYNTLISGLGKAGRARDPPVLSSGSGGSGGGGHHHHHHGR
Procedure, shortened: (§2)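 5′-biotinylated 30-base RNA probes holding 18-base targets were captured on streptavidin plates, blocked, then bound 30 min at room temperature with E. coli lysate of luciferase-fused PPR protein (1.5×10⁸ LU/μL) in Tris-HCl pH 7.6 buffer. After washing, luminescence minus no-RNA background gave binding power.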

v3.1_PPR22 = target: T3, v3.1_PPR22 (Artificial Sequence)
T3 chain: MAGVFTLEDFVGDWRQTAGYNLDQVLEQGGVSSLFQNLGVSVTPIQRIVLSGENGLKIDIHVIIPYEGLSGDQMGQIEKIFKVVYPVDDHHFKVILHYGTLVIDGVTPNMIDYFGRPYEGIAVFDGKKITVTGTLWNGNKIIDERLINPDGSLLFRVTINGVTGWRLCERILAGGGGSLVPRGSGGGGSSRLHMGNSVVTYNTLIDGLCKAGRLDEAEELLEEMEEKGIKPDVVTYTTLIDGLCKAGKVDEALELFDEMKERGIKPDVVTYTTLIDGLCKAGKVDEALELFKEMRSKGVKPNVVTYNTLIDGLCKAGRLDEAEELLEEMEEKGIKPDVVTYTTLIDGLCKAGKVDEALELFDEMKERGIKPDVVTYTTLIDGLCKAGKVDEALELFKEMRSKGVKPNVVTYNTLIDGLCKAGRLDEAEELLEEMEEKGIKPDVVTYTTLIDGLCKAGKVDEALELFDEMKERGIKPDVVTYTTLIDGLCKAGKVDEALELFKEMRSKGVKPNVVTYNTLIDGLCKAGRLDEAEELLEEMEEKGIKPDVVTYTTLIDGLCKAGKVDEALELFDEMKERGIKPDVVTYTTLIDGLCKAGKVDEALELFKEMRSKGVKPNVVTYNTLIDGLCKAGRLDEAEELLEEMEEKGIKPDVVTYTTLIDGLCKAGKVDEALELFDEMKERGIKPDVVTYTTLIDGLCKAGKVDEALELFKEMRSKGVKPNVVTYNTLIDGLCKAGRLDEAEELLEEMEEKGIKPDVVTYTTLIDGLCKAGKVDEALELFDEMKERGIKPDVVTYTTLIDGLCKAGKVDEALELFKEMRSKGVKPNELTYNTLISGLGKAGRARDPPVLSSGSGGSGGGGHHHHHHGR
Procedure, shortened: as §1

NL_v2_PPR22 = target: T4, NL_v2_PPR22 (Artificial Sequence)
T4 chain: T3 chain with K283D, K388D, K493D, K598D, K703D, K808D
Procedure, shortened: as §2

NL_v2_PPR16 = target: T5, NL_v2_PPR16 (Artificial Sequence)
T5 chain: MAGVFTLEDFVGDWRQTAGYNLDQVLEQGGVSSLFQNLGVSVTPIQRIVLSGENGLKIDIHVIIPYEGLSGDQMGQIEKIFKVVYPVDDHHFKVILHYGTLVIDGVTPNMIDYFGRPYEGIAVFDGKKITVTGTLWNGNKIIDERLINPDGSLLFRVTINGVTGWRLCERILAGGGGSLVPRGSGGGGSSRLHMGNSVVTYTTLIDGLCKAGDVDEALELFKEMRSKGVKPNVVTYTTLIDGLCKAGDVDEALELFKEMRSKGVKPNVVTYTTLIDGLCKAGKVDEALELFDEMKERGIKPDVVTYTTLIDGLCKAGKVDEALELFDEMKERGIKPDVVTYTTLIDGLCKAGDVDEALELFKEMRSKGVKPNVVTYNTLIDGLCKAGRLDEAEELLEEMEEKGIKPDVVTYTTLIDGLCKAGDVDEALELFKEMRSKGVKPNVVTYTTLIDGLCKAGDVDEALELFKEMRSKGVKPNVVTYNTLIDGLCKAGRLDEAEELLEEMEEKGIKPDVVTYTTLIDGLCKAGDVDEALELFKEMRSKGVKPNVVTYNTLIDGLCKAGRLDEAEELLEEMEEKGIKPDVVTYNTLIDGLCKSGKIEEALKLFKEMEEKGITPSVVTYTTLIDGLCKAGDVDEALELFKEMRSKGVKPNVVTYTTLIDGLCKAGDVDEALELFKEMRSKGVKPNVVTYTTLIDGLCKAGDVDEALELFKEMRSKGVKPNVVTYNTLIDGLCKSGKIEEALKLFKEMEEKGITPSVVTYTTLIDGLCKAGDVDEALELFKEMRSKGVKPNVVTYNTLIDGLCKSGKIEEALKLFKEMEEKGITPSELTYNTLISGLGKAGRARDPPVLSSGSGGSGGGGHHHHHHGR
Procedure, shortened: as §2

GUCAGAGGGUUCUGGAUU showed a binding signal (v3.1_PPR7) of 21.3 log2 luminescence.
With GGUGGUGAGGCCCUGGGC the binding signal (NL_v2_PPR20) was 21.1 log2 luminescence, the binding signal (v3.1_PPR7) was 23.8 log2 luminescence and the binding signal (v3.1_PPR22) was 20.9 log2 luminescence.
Sequence GGUUAGAGAUACAGUGUG has a binding signal (v3.1_PPR7) of 23.4 log2 luminescence.
In the case of GUGGGGGUGGUAGGAAAU, the binding signal (NL_v2_PPR20) is reported as 22.4 log2 luminescence, the binding signal (NL_v2_PPR22) is reported as 21 log2 luminescence and the binding signal (NL_v2_PPR16) is reported as 22.1 log2 luminescence. It also gave a binding signal (v3.1_PPR7) of 24.2 log2 luminescence and a binding signal (v3.1_PPR22) of 20.8 log2 luminescence.
With GACUCAGGAAUCGGCUCU the binding signal (v3.1_PPR7) was 21 log2 luminescence.
